For test [1], the system named is XIP peptide (Xip251-270) binding. Put plainly: XIP fragment 251-270 binding compounds – biochemical, small-molecule microarray, fluorescence 635/667 nm, 0.1 µg/mL protein, primary screen (AID 1182). The conditions noted are these: fluorescent protein binding, 635 nm, higher = more signal, called active from +8 up or from −8 down.
Another test has as its system XIP peptide (Xip251-270). Description: compounds binding XIP fragment 251-270 – biochemical, small-molecule microarray, fluorescence 635/667 nm, 0.5 µg/mL protein, primary screen (AID 1183). The note with it: fluorescence 635 nm, higher = more signal.
Test [2] can be described thus: blood-stage malaria parasite viability loss – strain 3D7, DAPI fluorescence, 100 nL, primary screen (AID 1184).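 Also: parasites grown inside human red blood cells in medium with human serum.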 The note with it: P. falciparum 3D7 growth, 3 d, higher = more signal.
In test [3] the target is Homeobox protein Hox-A13 (Mus musculus) (UniProt Q62424). Description: disruptors of Hoxa13 oligonucleotide interaction – biochemical, fluorescence polarization, labeled oligonucleotide, primary screen (AID 1185). The note with it: Hoxa13:DNA binding, 15 min, higher = more signal, called active from +8 up or from −8 down.
Test [4] in a line: blockers of DNA damage checkpoint Chk1 activation – imaging, HeLa, hydroxyurea, phospho-Chk1 antibody, percent positive cells, primary screen (AID 1186). The note with it: hydroxyurea-induced phospho-Chk1 immunofluorescence imaging, higher = more signal.
The nature of test [5]: blockers of DNA damage checkpoint Chk1 activation – imaging, HeLa, hydroxyurea, phospho-Chk1 nuclear intensity, primary screen (AID 1187). The conditions noted are these: hydroxyurea-induced phospho-Chk1 immunofluorescence imaging, higher = more signal.

Calls of active or inactive are those of the source. Unless noted, no rule for the calls is given here.

Homeobox protein Hox-A13 (Mus musculus), sequence (Q62424 whole entry, looked up): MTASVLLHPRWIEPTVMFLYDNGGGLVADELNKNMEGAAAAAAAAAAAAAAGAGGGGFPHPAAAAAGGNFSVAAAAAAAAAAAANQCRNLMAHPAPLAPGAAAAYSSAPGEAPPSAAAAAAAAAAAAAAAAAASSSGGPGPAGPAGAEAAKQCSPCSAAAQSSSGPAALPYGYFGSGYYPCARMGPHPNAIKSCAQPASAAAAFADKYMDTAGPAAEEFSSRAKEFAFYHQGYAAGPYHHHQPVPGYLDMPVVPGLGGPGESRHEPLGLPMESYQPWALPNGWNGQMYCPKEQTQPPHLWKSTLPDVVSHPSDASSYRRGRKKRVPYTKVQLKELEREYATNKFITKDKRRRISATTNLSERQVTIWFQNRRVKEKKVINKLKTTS

Regarding `O=C1O[C@H](c2ccccc2)[C@H](c2ccccc2)N2[C@H]1[C@@H](C(=O)Nc1nc3ccccc3s1)[C@]1(C(=O)Nc3ccccc31)[C@H]2c1ccc(O)cc1`, the composite z-score in test [1] was -0.0105 (inactive); in the test with XIP peptide (Xip251-270), 0.143. The z-score in test [2] is -0.739; in test [3], -0.0851 (inactive); in test [4], 0.282 (inactive); in test [5], 0.134 (inactive).
With `CN(C)CCCNC(=O)[C@@]1(Cc2ccccc2I)c2ccccc2C(=O)N(Cc2ccccc2C(F)(F)F)[C@H]1c1ccc(CO)cc1`, the composite z-score in test [1] is 0.165 (inactive); in the test on XIP peptide (Xip251-270), 0.514. The z-score in test [2] is -1.83; in test [3] it was -2.47 (inactive); in test [4], -0.239 (inactive); in test [5] it was -0.347 (inactive).
For `CCCCC=C[C@@H](NC(=O)c1cccs1)c1ccccc1`, the composite z-score in test [1] is -0.0837 (inactive); with XIP peptide (Xip251-270), -0.513. Besides, the z-score in test [2] is -0.414; in test [3] it was -3.05 (inactive); in test [4], -0.483 (inactive); in test [5], -0.695 (inactive).
For `CC(C)N1C(=O)C[C@@](C(=O)NCc2ccccc2)(c2ccc([N+](=O)[O-])cc2)[C@H]1c1ccc(CO)cc1`, the composite z-score is 0.168 (inactive) in test [1] and 0.524 in the test with XIP peptide (Xip251-270). In addition, the z-score in test [2] was -0.688; in test [3] it was -1.27 (inactive); in test [4] it was -0.293 (inactive); in test [5] it was -0.128 (inactive).
With `CCOC(=O)C1=C[C@@H](CC)N(S(=O)(=O)c2ccc(C)cc2)[C@H]1c1ccccc1`, the values for the composite z-score (in test [1]; in the test with XIP peptide (Xip251-270)) were 0.54 (inactive) and 0.208, respectively. Also, the z-score in test [2] is -1.81; in test [3], -2.63 (inactive); in test [4], 0.553 (inactive); in test [5], 0.54 (inactive).
In the case of `O=C(CS)NCCCCCCNC(=O)[C@H]1C[C@H]2C(=O)NCC(=O)N2[C@H]1c1ccc(O)cc1`, the composite z-score in test [1] was 0.545 (inactive); with XIP peptide (Xip251-270) it was 0.832. The z-score is 0.509 in test [2], -2.43 (inactive) in test [3], 0.419 (inactive) in test [4] and 0.37 (inactive) in test [5].
For the molecule `O=C1OCCC=C[C@H]2OC34C=CCN(Cc5ccccc5)C(=O)[C@H]3N(CCCO)C(=O)[C@@H]4C12` (stereo partly specified), the composite z-score in test [1] was 0.17 (inactive); in the test on XIP peptide (Xip251-270), -0.461. For the same molecule, the z-score is -2.21 in test [2], -4.21 (inactive) in test [3], -0.16 (inactive) in test [4] and -0.035 (inactive) in test [5].
Take `C=CCOC(=O)[C@H]1[C@@H]2C(=O)O[C@@H](c3ccccc3)[C@@H](c3ccccc3)N2[C@@H](c2ccc(OCCOC(=O)[C@@H]3C[C@@H]4C(=O)N5CCC[C@H]5C(=O)N4[C@@H]3c3ccc(O)cc3)cc2)[C@]12C(=O)Nc1ccccc12`: the composite z-score was 0.188 (inactive) in test [1] and 0.838 in the test on XIP peptide (Xip251-270). The z-score in test [2] was -1.8; in test [3], 1.28 (inactive); in test [4] it was -0.788 (inactive); in test [5], -0.507 (inactive).
`N#Cc1ccc(NN2C(C(O)c3cccs3)C=CC3C(=O)N(c4ccccc4)C(=O)C32)cc1` (stereo unspecified): the composite z-score in test [1] was 0.529 (inactive); in the test on XIP peptide (Xip251-270), 0.477. The z-score in test [2] is 0.407; in test [3] it was -2.34 (inactive); in test [4], 0.0213 (inactive); in test [5] it was -0.548 (inactive).
Take `CCOC(=O)[C@H]1C[C@H]2O[C@@]23C[C@H]1C(=O)N1CCCC1[C@@H]3O[Si](C)(C)C(C)(C)C` (stereo partly specified): the composite z-score was -0.0593 (inactive) in test [1] and -0.829 in the test on XIP peptide (Xip251-270). In addition, the z-score was -0.329 in test [2], -5.3 (inactive) in test [3], -0.0084 (inactive) in test [4] and -0.115 (inactive) in test [5].
For `CCCNC(=O)[C@@H]1c2ccccc2C(=O)N(Cc2ccccc2)[C@H]1c1ccc(CO)cc1`, the composite z-score in test [1] is 0.838 (inactive); in the test with XIP peptide (Xip251-270), 0.312. The z-score was -1.62 in test [2], -2.71 (inactive) in test [3], 0.0089 (inactive) in test [4] and -0.142 (inactive) in test [5].
For `CC(C)CNC(=O)[C@@]1(c2ccc([N+](=O)[O-])cc2)CC(=O)N(CC23CC4CC(CC(C4)C2)C3)[C@@H]1c1ccc(CO)cc1`, the composite z-score in test [1] is 1.1 (inactive); in the test with XIP peptide (Xip251-270), 0.796. In addition, the z-score is 0.0716 in test [2], -4.17 (inactive) in test [3], -0.471 (inactive) in test [4] and -0.141 (inactive) in test [5].
As for `Cc1ccc(S[C@]2(C(=O)NCC(C)C)CC(=O)N(Cc3ccccc3)[C@@H]2c2ccc(CO)cc2I)cc1`, the values for the composite z-score (in test [1]; in the test with XIP peptide (Xip251-270)) were 0.0656 (inactive) and 0.292, respectively. Further, the z-score in test [2] is -0.769; in test [3], -3.29 (inactive); in test [4], 0.292 (inactive); in test [5], 0.556 (inactive).
As to `O=C1C2C=CC(C(O)c3ccc(F)cc3)N(Nc3ccccc3)C2C(=O)N1c1ccccc1` (stereo unspecified), the composite z-score was 0.669 (inactive) in test [1] and -0.168 in the test on XIP peptide (Xip251-270). The z-score in test [2] is 0.191; in test [3] it was -4.12 (inactive); in test [4] it was -0.125 (inactive); in test [5], -0.391 (inactive).
For the molecule `CC(C)C[C@@H]1NC(=O)[C@@H]2C[C@H](C(=O)NCCCCCC[N+](C)(C)C)[C@H](c3ccc(O)cc3)N2C1=O`, the composite z-score was 1.5 (inactive) in test [1] and 0.535 with XIP peptide (Xip251-270). Besides, the z-score in test [2] was 0.727; in test [3] it was -2.3 (inactive); in test [4], -0.525 (inactive); in test [5] it was -0.124 (inactive).
As to `[N-]=[N+]=Nc1ccccc1[C@H]1OC(c2ccc(OCCCO)cc2)=N[C@@]1(CCS(=O)(=O)c1ccccc1)C(=O)O`, the composite z-score in test [1] was 0.835 (inactive); in the test with XIP peptide (Xip251-270), 0.824. Further, the z-score in test [2] was -1.46; in test [3], -4.02 (inactive); in test [4], 0.189 (inactive); in test [5], 0.222 (inactive).
As for `COC(=O)[C@@]1(Cc2ccccc2)[C@H]2c3cc(C(=O)N4CCCC4)n(Cc4ccc(C)o4)c3C[C@H]2CN1C(=O)c1ccccc1`, the composite z-score is 1.04 (inactive) in test [1] and 0.814 in the test with XIP peptide (Xip251-270). In addition, the z-score in test [2] is -1.11; in test [3], -4.62 (inactive); in test [4], 0.56 (inactive); in test [5], 0.421 (inactive).
In the case of `CN(C)CCCCNC(=O)[C@H]1C[C@H]2C(=O)N[C@@H](Cc3ccccc3)C(=O)N2[C@H]1c1ccc(O)cc1`, the composite z-score in test [1] was 0.508 (inactive); in the test with XIP peptide (Xip251-270), 0.0009. Also, the z-score in test [2] was -1.16; in test [3], -0.0255 (inactive); in test [4] it was -0.0685 (inactive); in test [5], -0.195 (inactive).
As to `CC(C)NC(=O)[C@@H]1c2ccccc2C(=O)N(Cc2ccccc2)[C@H]1c1ccc(CO)cc1`, the composite z-score was 0.747 (inactive) in test [1] and -0.138 with XIP peptide (Xip251-270). In addition, the z-score in test [2] was -0.679; in test [3], -2.9 (inactive); in test [4] it was -0.0443 (inactive); in test [5], 0.0197 (inactive).
For `CC(C)NC(=O)[C@@H]1c2ccccc2C(=O)N(Cc2ccccc2Cl)[C@H]1c1ccc(CO)cc1`, the composite z-score is 0.989 (inactive) in test [1] and 0.719 with XIP peptide (Xip251-270). For the same molecule, the z-score in test [2] is -0.842; in test [3] it was -3.24 (inactive); in test [4], 0.323 (inactive); in test [5], 0.667 (inactive).
With `CCCCCN1CC=CC23O[C@@H]4/C=C\CCC(C)OC(=O)C4[C@H]2C(=O)N(CCCCCO)[C@@H]3C1=O` (stereo partly specified), the figures for the composite z-score (in test [1]; in the test with XIP peptide (Xip251-270)) were -0.263 (inactive) and 0.0185, respectively. In addition, the z-score in test [2] was -1.24; in test [3] it was -4.05 (inactive); in test [4] it was -0.464 (inactive); in test [5], 0.131 (inactive).
Regarding `CC(C)C[C@@H]1NC(=O)[C@H]2C[C@@H](C(=O)NCCCCCNC(=O)CS)[C@@H](c3cccc(OCCO)c3)N2C1=O`, the composite z-score was 1.38 (inactive) in test [1] and 0.713 with XIP peptide (Xip251-270). Also, the z-score in test [2] is -0.159; in test [3], -3.89 (inactive); in test [4], -0.351 (inactive); in test [5], 0.184 (inactive).
For `O=C1O[C@@H](c2ccccc2)[C@@H](c2ccccc2)N2[C@@H](c3ccccc3OCCO)[C@]3(C(=O)Nc4ccc(C#CC5(O)CCCCCC5)cc43)[C@@H](C(=O)Nc3nc4ccccc4s3)[C@H]12`, the composite z-score is 0.0985 (inactive) in test [1] and 0.626 in the test on XIP peptide (Xip251-270). For the same molecule, the z-score was -2.16 in test [2], 2.1 (inactive) in test [3], 0.329 (inactive) in test [4] and 0.288 (inactive) in test [5].
Regarding `COC(=O)[C@@]1(Cc2ccc(OC)cc2)[C@H]2c3cc(C(=O)N(C)C)n(Cc4c(OC)[nH]cc(C)c4=O)c3C[C@H]2CN1C(=O)c1ccccc1`, the composite z-score is -0.378 (inactive) in test [1] and 0.523 in the test on XIP peptide (Xip251-270). For the same molecule, the z-score in test [2] was -1.44; in test [3], -5.46 (inactive); in test [4], 0.324 (inactive); in test [5], -0.208 (inactive).
`COc1ccc([Si](C)(C)[C@@H]2[C@@H](CC(=O)N3CCC[C@H]3CO)O[C@]3(C(=O)N(C)c4c(Br)cc(C)cc43)[C@H]2C)cc1`: the results for the composite z-score (in test [1]; in the test with XIP peptide (Xip251-270)) were 0.0849 (inactive) and 0.507, respectively. The z-score is -0.949 in test [2], -6.11 (inactive) in test [3], -0.477 (inactive) in test [4] and -0.466 (inactive) in test [5].
For the molecule `COCC1=C2[C@@H](CCc3ccccc3)OB(O)C[C@@H]2[C@@H]2C(=O)N(Cc3ccccc3)C(=O)[C@@H]2C1`, the composite z-score in test [1] is -0.653 (inactive); in the test on XIP peptide (Xip251-270), -0.538. Further, the z-score was 1.22 in test [2], -7.4 (inactive) in test [3], 0.141 (inactive) in test [4] and 0.381 (inactive) in test [5].

Source of the values: PubChem BioAssay.
